PubChem BioAssay (NCATS)
Values without a mark were called inactive. Records with an inconclusive call do not appear. Activity calls are given as the source filed them. The call rests on the fitted dose curve; in most records, active means well fitted curve in the direction sought with a large enough effect; inconclusive means small, poorly fitted or top-dose-only effect, or another doubt; inactive means no such curve, though single readings can be large; an effect the other way counts as inactive or inconclusive.

molecular target: Luciferin 4-monooxygenase (Photinus pyralis) (UniProt P08659); assay: Primary firefly luciferase (FLuc) qHTS assay for identification of artifact compounds. (AID 1845220); settings: purified firefly luciferase, luminescence, 5 min; series mostly up to 54.1 µM; activity change, negative = inhibition: at the top concentration; further: nearly all actives have a fitted effect of over 60% in size;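 on activity change, negative = inhibition: plate controls were DMSO vehicle for no effect and no enzyme for full effect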
Procedure, shortened: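 D-luciferin and ATP (10 uM each, final) in Tris acetate buffer pH 7.6 were incubated with compounds for 15 min at room temperature. The reaction was started with 10 nM Photinus pyralis luciferase and luminescence read after 5 min. Percent inhibition was fitted to a 4-parameter Hill equation.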

In order of rising “activity change, negative = inhibition” value:
1. C=C1C(=O)O[C@@H]2/C=C(\C)CC/C=C(\C(=O)O[C@@H]3O[C@H](CO)[C@@H](O)[C@H](O)[C@H]3O)CC[C@@H]12  -3.06% [at 25.7 µM]
2. Cc1occc(=O)c1O[C@@H]1O[C@H](CO[C@@H]2OC[C@](O)(CO)[C@H]2O)[C@@H](O)[C@H](O)[C@H]1O  1.65% [at 25.7 µM]
3. CC1CC(=O)[C@]2(O)C(C(=O)OCCc3ccc(O)c(O)c3)=CO[C@@H](O[C@@H]3O[C@H](CO)[C@@H](O)[C@H](O)[C@H]3O)[C@H]12 (some centres undefined)  3.36% [at 25.7 µM]

In order of falling “activity change, negative = inhibition” value:
1. CCCCCOC(=O)Nc1nc(=O)n(C2O[C@H](C)[C@@H](O)[C@H]2O)cc1F (some centres undefined)  4.57%
2. COc1cc2nc(=NC(=O)c3cccnc3)n3c(c2cc1OC)NCC3  4.4%
3. O=C(NC1Cc2ccccc2N(C[C@@H](O)CO)C1=O)c1cc2cc(Cl)sc2[nH]1 (some centres undefined)  2.1%
4. CCCSc1nc(NC2CC2c2ccc(F)c(F)c2)c2nnn(C3CC(OCCO)C(O)C3O)c2n1 (centres undefined)  1.8%
5. COC(O)(CC(C)C)C1Oc2cc(C)[nH]c(=O)c2O1 (centres undefined)  1.57%
6. CCCCC(=O)N1c2ccccc2NC2=C(C(=O)CCC2)C1c1ccccc1Cl (centres undefined)  1.29%
7. COc1cc(Nc2ccc([N+](=O)[O-])cc2C(=O)O)cc2ccccc12  -10.5%
8. Cc1ccc2[nH]c(=O)c(C3=NN(C(=O)CCC(=O)O)C(c4ccc(Br)cc4)C3)c(-c3ccccc3)c2c1 (centres undefined)  -15%

In the case of `CCOC(=O)C(CCc1ccccc1)NC1CCCN2CCCC(C(=O)O)N2C1=O` (centres undefined), the “outcome” value is reported as “inactive”.
With `Cc1ccccc1N1CCN(S(=O)(=O)C[C@]23CC[C@H](C[C@@H]2NC(=O)[C@@H](N)CCS(C)(=O)=O)C3(C)C)CC1` the “outcome” value was “inactive”.
For `COC(=O)C1(C)CCCC2(C)c3ccc(C(C)C)cc3C(O)C(O)C12` (centres undefined), the “outcome” value was “inactive”.
With `CN(C)CCC[C@]1(c2ccc(F)cc2)OCc2cc(C#N)ccc21` the “outcome” value was “inactive”.
In the case of `Nc1ncnc2c1c(COc1cccc(Cl)c1)nn2C1CCOCC1`, the “outcome” value is reported as “inactive”.

`C[C@@H]1CC[C@]2(C(=O)O[C@@H]3O[C@H](CO[C@@H]4O[C@H](CO)[C@@H](O[C@@H]5O[C@@H](C)[C@H](O)[C@@H](O)[C@H]5O)[C@H](O)[C@H]4O)[C@@H](O)[C@H](O)[C@H]3O)CC[C@]3(C)C(=CCC4[C@@]5(C)C[C@@H](O)[C@H](O)[C@@](C)(CO)C5CC[C@]43C)C2[C@H]1C` (some centres undefined) showed an activity change, negative = inhibition of 3.24% [at 11.6 µM].

test system: not listed separately; assay: Primary fluorescence-based thiol-reactive (MSTI) qHTS assay for identification of artifact compounds. (AID 1845221); settings: MSTI thiol-reactivity probe, 1 h; series mostly up to 53.8 µM; activity change, negative = thiol reactive: at the top concentration; further: nearly all actives have a fitted effect of over 65% in size; further: potency means the concentration at half of the fitted maximal effect;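 on activity change, negative = thiol reactive: thiol-reactive compounds lower the probe fluorescence signal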
Procedure, shortened: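 A multi-concentration qHTS design tested compounds against 4 uM MSTI, pH 7.4 phosphate-buffered saline. Plates were protected from light for 1 h at room temperature before imaging fluorescence.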

In order of falling “activity change, negative = thiol reactive” value:
1. O=C(NC1Cc2ccccc2N(C[C@@H](O)CO)C1=O)c1cc2cc(Cl)sc2[nH]1 (some centres undefined)  308%
2. Nc1ncnc2c1c(COc1cccc(Cl)c1)nn2C1CCOCC1  164%
3. CC1(C)[C@H]2C[C@H](C/C=C\CCCC(=O)O)[C@@H](NC(=O)c3csc4ccc(O)cc34)[C@@H]1C2  142%
4. CCCCC(=O)N1c2ccccc2NC2=C(C(=O)CCC2)C1c1ccccc1Cl (centres undefined)  93.3%
5. COc1cccc(OC)c1-c1ccc(C[C@H](NC(=O)c2c(Cl)cccc2Cl)C(=O)O)cc1  91.5%
6. CCCSc1nc(NC2CC2c2ccc(F)c(F)c2)c2nnn(C3CC(OCCO)C(O)C3O)c2n1 (centres undefined)  82.2%
7. CCOC(=O)C(CCc1ccccc1)NC(C)C(=O)N1Cc2ccccc2CC1C(=O)O (centres undefined)  59%
8. Cc1ccc2[nH]c(=O)c(C3=NN(C(=O)CCC(=O)O)C(c4ccc(Br)cc4)C3)c(-c3ccccc3)c2c1 (centres undefined)  49.2%
9. C=CC(C)(O)CCC1C(C)(O)CCC2C(C)(C)CCCC21C (centres undefined)  38.4%
10. C[C@@H]1O[C@@H](O[C@H]2[C@H](Oc3cc(O)c(C(=O)CCc4ccc(O)cc4)c(O)c3)O[C@H](CO)[C@@H](O)[C@@H]2O)[C@H](O)[C@H](O)[C@H]1O  36.2%
11. CN1CCN(C(=O)c2cc3cc(Cl)ccc3[nH]2)CC1  33.6%
12. CCCCCOC(=O)Nc1nc(=O)n(C2O[C@H](C)[C@@H](O)[C@H]2O)cc1F (some centres undefined)  23.7%
13. Cc1ccccc1N1CCN(S(=O)(=O)C[C@]23CC[C@H](C[C@@H]2NC(=O)[C@@H](N)CCS(C)(=O)=O)C3(C)C)CC1  17.6%
14. COc1ccc(C2COc3cc(O)ccc3C2)c(O)c1OC (centres undefined)  8.78%
15. CC(C)C1CCC(C(=O)N[C@@H](Cc2ccccc2)C(=O)O)CC1 (some centres undefined)  3.7%
16. COC(=O)C1(C)CCCC2(C)c3ccc(C(C)C)cc3C(O)C(O)C12 (centres undefined)  2.53%
17. CCOC(=O)C(CCc1ccccc1)NC1CCCN2CCCC(C(=O)O)N2C1=O (centres undefined)  1.58%
18. CCC(=O)OCC(=O)[C@@]1(OC(=O)CC)[C@@H](C)C[C@H]2[C@@H]3CCC4=CC(=O)C=C[C@]4(C)[C@@]3(F)[C@@H](O)C[C@@]21C  1.45%
19. O=C(N[C@@H]1CC[C@@H](c2cccc(F)c2F)CN(CC(F)(F)F)C1=O)N1CCC(n2c(=O)[nH]c3ncccc32)CC1  -2.92%
20. CN(C)CCC[C@]1(c2ccc(F)cc2)OCc2cc(C#N)ccc21  -3.08%
21. COc1cc2nc(=NC(=O)c3cccnc3)n3c(c2cc1OC)NCC3  -7.98%
22. COC(O)(CC(C)C)C1Oc2cc(C)[nH]c(=O)c2O1 (centres undefined)  -9.31%
23. C=C1C(OC(C)=O)CCC2(C)CC3(O)OC(=O)C(C)=C3CC12 (centres undefined)  -16.5%

In order of rising “activity change, negative = thiol reactive” value:
1. Cc1occc(=O)c1O[C@@H]1O[C@H](CO[C@@H]2OC[C@](O)(CO)[C@H]2O)[C@@H](O)[C@H](O)[C@H]1O  -5.23% [at 25.6 µM]
2. CC1(C)CC[C@]2(C(=O)O)CC[C@]3(C)C(=CCC4[C@@]5(C)CC[C@H](O)C(C)(C)C5CC[C@]43C)C2C1 (some centres undefined)  3.88% [at 25.6 µM]
3. C/C=C/C=C/C=C/C(=O)OC1C=C2C(O)OC(=O)[C@]2(O)[C@@]2(C)CCCC(C)(C)[C@H]12 (some centres undefined)  8.77% [at 25.6 µM]
4. CC1CCC2C(C)(C)C(O)C(O)CC2(C)C12Cc1c(O)cc(CO)c(C=O)c1O2 (centres undefined)  22.3% [at 25.6 µM]
5. CC1(C)CC[C@]2(C(=O)O[C@@H]3O[C@H](CO)[C@@H](O)[C@H](O)[C@H]3O)[C@H](O)C[C@]3(C)C(=CCC4[C@@]5(C)CC[C@H](O[C@@H]6OC[C@@H](O)[C@H](O)[C@H]6O)[C@@](C)(C(=O)O)C5CC[C@]43C)[C@@H]2C1 (some centres undefined)  310% [at 25.6 µM]

In order of rising activity change, negative = thiol reactive:
1. COc1cc(C)c(C(=O)OC2C(C)OC(OC3CCC(C)C4C3C=C(C)C3/C(C)=C\CC/C(C)=C/C5(C)C=C(C(=O)O)C(C)CC56OC(=O)/C(=C(\O)C34C)C6=O)C(O)C2O)c(OC)c1 (centres undefined)  142% [at 11.5 µM]
2. CC1(C)CC[C@]2(C(=O)O[C@@H]3O[C@H](CO)[C@@H](O)[C@H](O)[C@H]3O)CC[C@]3(C)C(=CCC4[C@@]5(C)CC[C@H](O[C@H]6O[C@H](CO)[C@@H](O)[C@H](O[C@@H]7O[C@H](CO)[C@@H](O)[C@H](O)[C@H]7O)[C@H]6O)C(C)(C)C5CC[C@]43C)[C@@H]2C1 (some centres undefined)  168% [at 11.5 µM]
3. C[C@@H]1CC[C@]2(C(=O)O[C@@H]3O[C@H](CO[C@@H]4O[C@H](CO)[C@@H](O[C@@H]5O[C@@H](C)[C@H](O)[C@@H](O)[C@H]5O)[C@H](O)[C@H]4O)[C@@H](O)[C@H](O)[C@H]3O)CC[C@]3(C)C(=CCC4[C@@]5(C)C[C@@H](O)[C@H](O)[C@@](C)(CO)C5CC[C@]43C)C2[C@H]1C (some centres undefined)  329% [at 11.5 µM]

With `C[C@@H]1O[C@@H](OC[C@H]2O[C@@H](OCc3ccccc3)[C@H](O)[C@@H](O)[C@@H]2O)[C@H](O)[C@H](O)[C@H]1O` the Potency was 5.19 µM (active).
For `CC1CC2OCC3(O)CCC(O)C(C14CC(c1ccoc1)OC4=O)C23CO` (centres undefined), the Potency was 3.29 µM (active).
In the case of `C=C1CC[C@H]2[C@@](C)(CCC(OC3OC(CO)C(O)C(O)C3O)[C@@]2(C)CO)C1C(=O)CC1=CCOC1=O` (some centres undefined), the Potency is reported as 3.27 µM (active).
For `CC1CC(=O)[C@]2(O)C(C(=O)OCCc3ccc(O)c(O)c3)=CO[C@@H](O[C@@H]3O[C@H](CO)[C@@H](O)[C@H](O)[C@H]3O)[C@H]12` (some centres undefined), the Potency was 2.92 µM (active).
With `C=C1C(=O)O[C@@H]2/C=C(\C)CC/C=C(\C(=O)O[C@@H]3O[C@H](CO)[C@@H](O)[C@H](O)[C@H]3O)CC[C@@H]12` the Potency was 4.12 µM (active).
In the case of `COc1cc(Nc2ccc([N+](=O)[O-])cc2C(=O)O)cc2ccccc12`, the Potency is reported as 0.67 µM (active).
